In PMC4336329 (PLoS ONE, 2015):
In all, about 310,000 compounds went through this assay and about 14,000 (4.5%) showed an effect of 50% or more. The effect is printed as a negative number. The sample holds strong results, similar compounds and a random draw of the others, so the mix is not that of the screen.

biological target: human ether-à-go-go-related gene (hERG) potassium channel (human, UniProt Q12809); assay: primary screen, population patch clamp on CHO cells stably expressing hERG; higher = less effect of the substance
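Also: peak tail current of the secondary pulse compared with the same well before compound.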

Chain of human ether-à-go-go-related gene (hERG) potassium channel (Q12809 whole entry, looked up): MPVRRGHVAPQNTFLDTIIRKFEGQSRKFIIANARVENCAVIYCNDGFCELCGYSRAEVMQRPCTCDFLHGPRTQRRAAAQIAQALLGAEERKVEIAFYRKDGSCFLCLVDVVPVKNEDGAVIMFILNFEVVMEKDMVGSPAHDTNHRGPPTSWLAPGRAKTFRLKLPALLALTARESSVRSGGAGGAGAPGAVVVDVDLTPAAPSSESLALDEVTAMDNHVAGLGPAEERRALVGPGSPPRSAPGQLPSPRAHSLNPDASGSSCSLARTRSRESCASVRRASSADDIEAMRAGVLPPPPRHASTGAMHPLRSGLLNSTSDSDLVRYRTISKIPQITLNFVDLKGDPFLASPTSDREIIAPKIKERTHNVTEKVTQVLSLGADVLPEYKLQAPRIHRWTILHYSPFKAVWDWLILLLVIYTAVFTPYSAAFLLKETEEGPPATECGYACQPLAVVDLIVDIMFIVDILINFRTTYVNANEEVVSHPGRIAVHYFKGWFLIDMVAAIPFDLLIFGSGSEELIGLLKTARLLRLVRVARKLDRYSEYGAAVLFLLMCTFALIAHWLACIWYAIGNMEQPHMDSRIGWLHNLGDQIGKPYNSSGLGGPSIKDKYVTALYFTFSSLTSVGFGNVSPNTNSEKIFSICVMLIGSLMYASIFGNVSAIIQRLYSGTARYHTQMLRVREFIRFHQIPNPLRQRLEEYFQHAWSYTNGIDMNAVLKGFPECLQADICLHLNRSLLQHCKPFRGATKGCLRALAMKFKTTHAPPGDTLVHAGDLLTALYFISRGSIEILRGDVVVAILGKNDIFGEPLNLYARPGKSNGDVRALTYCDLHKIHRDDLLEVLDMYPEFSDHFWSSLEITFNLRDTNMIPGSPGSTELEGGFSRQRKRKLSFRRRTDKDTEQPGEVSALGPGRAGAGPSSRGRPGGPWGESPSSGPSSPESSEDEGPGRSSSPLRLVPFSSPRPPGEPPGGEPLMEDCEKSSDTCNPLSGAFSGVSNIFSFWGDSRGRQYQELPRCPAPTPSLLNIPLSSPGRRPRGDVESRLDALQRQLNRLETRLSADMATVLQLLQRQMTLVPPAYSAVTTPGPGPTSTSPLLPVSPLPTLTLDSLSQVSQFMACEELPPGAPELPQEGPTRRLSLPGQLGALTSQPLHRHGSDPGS

Row | SMILES | hERG current change (%, negative = inhibition) at 10uM [%]
1 | COC(=O)c1ccc(Oc2nc(NC(C)C)nc(N(C)C)n2)cc1 | 12.5
2 | COc1ccccc1C(=O)Nc1ccc(S(=O)(=O)N2CCc3ccccc32)cc1 | -77
3 | CN1CCN(Cc2nnc3n2-c2ccc(Cl)cc2C(c2ccccc2)=NC3)CC1.O=CO | -64.7
4 | COc1cc(NC(=O)c2ccc(N)nc2)cc(C(=O)Nc2cccc(C(F)(F)F)c2)c1 | -5.66
5 | CCOc1ccnc(OCC)c1Br | 28.3
6 | COc1cccc(N2CCN(c3ccc(N4C(=O)CCC4=O)cc3[N+](=O)[O-])CC2)c1 | 13.7
7 | O=C(CSc1ncc(-c2ccccc2)nn1)NCc1ccco1 | -23.6
8 | COc1ccccc1CNC(=O)COc1ccc2c(c1)CCC2 | -1.2
9 | COc1ccc(CNc2ccc3c(c2)nc(C)n3C)cc1 | -31.9
10 | N#CCn1nnc(-c2ccc3c(c2)OCO3)n1 | -4.09
11 | CCCCN(C)C(=O)CCC(=O)Nc1ccc2nc(N3CCN(C)CC3)cc(C)c2c1 | 11
12 | CN(c1ccc(C(=O)Nc2cccnc2)cc1)S(=O)(=O)c1ccccc1 | -14.9
13 | COc1ccc(-c2cc(C(F)(F)F)n3nc(C(=O)N4CCN5CCCC5C4)cc3n2)cc1OC (centres unmarked) | -64.4
14 | CC1CCCCN1C(=S)Nc1ccc2nc3n(c(=O)c2c1)CCCCC3 (centres unmarked) | -59
15 | CSc1cccc(NC(=S)N(CCC(C)C)C2CCN(C(C)=O)CC2)c1 | -23.3
16 | O=C(COC(=O)CCCC1=NS(=O)(=O)c2ccccc2N1)Nc1ccccc1 | 24.7
17 | COc1ccc(Nc2ncccc2C(=O)Nc2ccccc2)cc1 | -9.63
18 | O=[N+]([O-])c1cccc(-c2ccc(SCc3ccccn3)nn2)c1 | -6.25
19 | Cc1cccc(N2C(=O)CC(N3CCN(Cc4ccc5c(c4)OCO5)CC3)C2=O)c1 (centres unmarked) | -19.1
20 | O=C(CCCNS(=O)(=O)c1cccc2nsnc12)N1CCCCC1 | 10.7
21 | CC(C)NCC(O)COc1c(F)cc(Br)cc1F.Cl (centres unmarked) | -4.33

Row | SMILES | hERG current change (%, negative = inhibition) at 10uM [%]
22 | N/C(=N\OC(=O)CCc1ccccc1)c1cccc(Br)c1 | 1.33
23 | CCCCN(CC)Cc1ccc(CNC(=S)Nc2c(C)cc(C)cc2C)o1 | -54.8
24 | O=C(Nc1cccc2ncccc12)c1ccc(-c2ccc(Cl)cc2Cl)o1 | -7.06
25 | CN(C)CCn1c2c(c(SCC(=O)Nc3ccccc3C(F)(F)F)nc1=O)CCCC2 | -18.4
26 | O=[N+]([O-])c1ccccc1NC1CCN(Cc2ccccc2)CC1 | -64.4
27 | CC(=O)Nc1ccc(S(=O)(=O)NC2C3(C)CCC(C3)C2(C)C)cc1 (centres unmarked) | 16.9
28 | O=c1cc(CN2CCN(S(=O)(=O)c3ccccc3)CC2)nc2ccc(Cl)cn12 | -56
29 | CCOC(=O)C1CCCN(c2c(N3CCC(N4CCCCC4)CC3)c(=O)c2=O)C1 (centres unmarked) | -0.665
30 | Cc1nonc1CN(C)C(=O)c1cc(COc2ccc(F)cc2Cl)on1 | -4.29
31 | OCC1(Cc2ccccc2Cl)CCN(C/C=C/c2ccccc2)CC1 | -68.4
32 | O=C(CNC(=S)N(CCCN1CCOCC1)Cc1cccs1)NCc1ccccc1Cl | -54.2
33 | O=c1c(Oc2ccccc2F)coc2cc(OCc3cnn(-c4ccccc4)c3)ccc12 | -55
34 | CCCCN(C)C1CCN(C(=S)Nc2cccc(OC)c2)CC1 | -19.9
35 | CCOc1ccc2nc(NC(=S)N(C)C)sc2c1 | 13
36 | C#CCOCCOCCOCCNc1nc(N2CCN(C(=O)[C@H]([C@@H](C)CC)n3cc([C@@H](N)CO)nn3)CC2)nc(N2CCN(C(=O)[C@H](Cc3ccc(O)cc3)n3cc([C@@H](N)C(C)CC)nn3)CC2)n1.Cl (some centres unmarked) | 0.411
37 | CN1CCc2c(sc3c2c(NCc2ccco2)nc2nnnn23)C1 | -71.8
38 | Cc1cc(Cl)cc(Cl)c1OCCCCN(C)C.O=C(O)C(=O)O | -43.7
39 | Clc1ccc(-c2noc(CN3CCCC3)n2)cc1 | -15.1
40 | CCN(CC)CCCn1c(=S)[nH]c2ccccc2c1=O | -25.7
41 | Br.C=CCn1c(C)csc1=Nc1ccc(C(=O)O)cc1 | 13.5
